PubChem BioAssay AID1159580 (chemical genetic matrix, 2015)
Where “and” joins values, the source holds several entries; their conditions need not be identical. Equal entries are not always repeated. About 2,000 (36%) of roughly 5,500 compounds were called active. Roughly 18% stayed inconclusive and do not appear here. Rule as the data show it: active = normalized growth mostly below about 0.91 (no sharp cut-off); inconclusive = no clear call, values can overlap the other calls; inactive = mostly above about 0.92. The list shows a part of the results.

Test: chemical genetic growth profiling, strain panel (AID 1159580);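 also: tested at 20 µM; growth read once vehicle control cultures reached saturation at 30 °C; 1 = growth at the plate median or of vehicle wells; lower values mean less growth of the strain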
Conditions: growth OD

Measured: normalized growth

CC(C)OC(=O)C(C)(C)Oc1ccc(C(=O)c2ccc(Cl)cc2)cc1
inactive: S. cerevisiae deletion strains, locus YJR075W, strain HOC1, stronger effect = lower value 0.957 and 0.996 | S. cerevisiae deletion strains, locus YKL009W, strain mrt4, stronger effect = lower value 0.906 | S. cerevisiae deletion strains, locus YKL068W, stronger effect = lower value 0.987 | S. cerevisiae deletion strains, locus YKL085W, strain MDH1 (second series), stronger effect = lower value 0.947 | S. cerevisiae deletion strains, locus YKL085W, strain MDH1, stronger effect = lower value 0.947 | S. cerevisiae deletion strains, locus YKL160W, strain elf1, stronger effect = lower value 0.987 | S. cerevisiae deletion strains, locus YKL190W, strain CNB1, stronger effect = lower value 0.974 | S. cerevisiae deletion strains, locus YKR001C, strain vps1, stronger effect = lower value 0.971 | S. cerevisiae deletion strains, locus YKR026C, strain gcn3, stronger effect = lower value 0.959 | S. cerevisiae deletion strains, locus YKR091W, strain srl3, stronger effect = lower value 0.977 | S. cerevisiae deletion strains, locus YLL001W, strain dnm1, stronger effect = lower value 0.96 | S. cerevisiae deletion strains, locus YLL026W, stronger effect = lower value 0.969 | S. cerevisiae deletion strains, locus YLL041C, strain sdh2, stronger effect = lower value 0.975 | S. cerevisiae deletion strains, locus YLR027C, strain aat2, stronger effect = lower value 0.967 | S. cerevisiae deletion strains, locus YLR039C, strain RIC1, stronger effect = lower value 0.935 | S. cerevisiae deletion strains, locus YLR058C, strain SHM2, stronger effect = lower value 1 | S. cerevisiae deletion strains, locus YLR102C, strain apc9, stronger effect = lower value 0.988 | S. cerevisiae deletion strains, locus YLR113W, strain HOG1, stronger effect = lower value 0.942 | S. cerevisiae deletion strains, locus YLR221C, strain rsa3, stronger effect = lower value 0.976 | S. cerevisiae deletion strains, locus YLR258W, strain gsy2, stronger effect = lower value 0.957 | S. cerevisiae deletion strains, locus YLR262C, strain YPT6 (second series), stronger effect = lower value 0.962 | S. cerevisiae deletion strains, locus YLR262C, strain YPT6, stronger effect = lower value 0.984 | S. cerevisiae deletion strains, locus YLR268W, strain sec22, stronger effect = lower value 0.971 | S. cerevisiae deletion strains, locus YLR320W, strain mms22, stronger effect = lower value 0.96 | S. cerevisiae deletion strains, locus YLR330W, strain CHS5, stronger effect = lower value 1.01 | S. cerevisiae deletion strains, locus YLR342W, strain FKS1 (second series), stronger effect = lower value 1.12 | S. cerevisiae deletion strains, locus YLR342W, strain FKS1, stronger effect = lower value 0.955 | S. cerevisiae deletion strains, locus YLR357W, strain rsc2, stronger effect = lower value 0.957 | S. cerevisiae deletion strains, locus YLR370C, strain arc18, stronger effect = lower value 0.967 | S. cerevisiae deletion strains, locus YLR371W, strain rom2, stronger effect = lower value 0.986 | S. cerevisiae deletion strains, locus YLR384C, strain iki3, stronger effect = lower value 0.971 | S. cerevisiae deletion strains, locus YLR418C, strain cdc73, stronger effect = lower value 0.879 | S. cerevisiae deletion strains, locus YML016C, strain PPZ1, stronger effect = lower value 1.01 | S. cerevisiae deletion strains, locus YML032C, strain rad52, stronger effect = lower value 0.984 | S. cerevisiae deletion strains, locus YML120C, strain ndi1, stronger effect = lower value 0.964 | S. cerevisiae deletion strains, locus YML124C, strain tub3, stronger effect = lower value 0.982 | S. cerevisiae deletion strains, locus YMR058W, strain fet3, stronger effect = lower value 0.987 | S. cerevisiae deletion strains, locus YMR078C, strain ctf18, stronger effect = lower value 0.982 | S. cerevisiae deletion strains, locus YMR125W, strain sto1, stronger effect = lower value 0.942 | S. cerevisiae deletion strains, locus YMR129W, stronger effect = lower value 0.97 | S. cerevisiae deletion strains, locus YMR205C, strain PFK2, stronger effect = lower value 0.923 | S. cerevisiae deletion strains, locus YMR223W, strain ubp8, stronger effect = lower value 0.958 | S. cerevisiae deletion strains, locus YMR231W, strain pep5, stronger effect = lower value 0.969 | S. cerevisiae deletion strains, locus YMR263W, strain SAP30, stronger effect = lower value 1 | S. cerevisiae deletion strains, locus YMR307W, strain GAS1, stronger effect = lower value 0.807 and 0.993 | S. cerevisiae deletion strains, locus YNL067W, strain RPL9B, stronger effect = lower value 0.973 | S. cerevisiae deletion strains, locus YNL071W, strain lat1, stronger effect = lower value 0.941 | S. cerevisiae deletion strains, locus YNL128W, strain TEP1, stronger effect = lower value 1.01 | S. cerevisiae deletion strains, locus YNL153C, strain GIM3, stronger effect = lower value 1.01 and 1.02 | S. cerevisiae deletion strains, locus YNL175C, strain NOP13, stronger effect = lower value 1.02 | S. cerevisiae deletion strains, locus YNL183C, strain NPR1, stronger effect = lower value 0.893 | S. cerevisiae deletion strains, locus YNL197C, strain WHI3, stronger effect = lower value 1.03 | S. cerevisiae deletion strains, locus YNL209W, strain ssb2, stronger effect = lower value 0.983 | S. cerevisiae deletion strains, locus YNL224C, strain SQS1, stronger effect = lower value 0.991 | S. cerevisiae deletion strains, locus YNL233W, strain BNI4, stronger effect = lower value 0.978 | S. cerevisiae deletion strains, locus YNL248C, strain rpa49, stronger effect = lower value 0.997 | S. cerevisiae deletion strains, locus YNL250W, strain rad50, stronger effect = lower value 0.989 | S. cerevisiae deletion strains, locus YNL271C, strain bni1, stronger effect = lower value 0.985 | S. cerevisiae deletion strains, locus YNL298W, strain CLA4, stronger effect = lower value 0.992 | S. cerevisiae deletion strains, locus YNL307C, strain MCK1, stronger effect = lower value 0.973 | S. cerevisiae deletion strains, locus YNL322C, strain KRE1 (second series), stronger effect = lower value 0.983 | S. cerevisiae deletion strains, locus YNL322C, strain KRE1, stronger effect = lower value 1.01 and 0.984 | S. cerevisiae deletion strains, locus YNR049C, strain mso1, stronger effect = lower value 0.98 | S. cerevisiae deletion strains, locus YNR052C, strain pop2, stronger effect = lower value 0.991 | S. cerevisiae deletion strains, locus YOL006C, strain TOP1, stronger effect = lower value 0.61 | S. cerevisiae deletion strains, locus YOL012C, strain htz1 0.615 | S. cerevisiae deletion strains, locus YOL147C, strain pex11, stronger effect = lower value 0.984 | S. cerevisiae deletion strains, locus YOR001W, strain rrp6, stronger effect = lower value 0.99 | S. cerevisiae deletion strains, locus YOR061W, strain CKA2, stronger effect = lower value 0.986 | S. cerevisiae deletion strains, locus YOR069W, strain VPS5, stronger effect = lower value 1.01 | S. cerevisiae deletion strains, locus YOR070C, strain gyp1, stronger effect = lower value 0.971 | S. cerevisiae deletion strains, locus YOR080W, strain dia2, stronger effect = lower value 0.972 | S. cerevisiae deletion strains, locus YOR083W, strain WHI5 (second series), stronger effect = lower value 1.12 | S. cerevisiae deletion strains, locus YOR083W, strain WHI5, stronger effect = lower value 0.996 | S. cerevisiae deletion strains, locus YOR106W, strain vam3, stronger effect = lower value 0.927 | S. cerevisiae deletion strains, locus YOR136W, strain idh2, stronger effect = lower value 0.989 | S. cerevisiae deletion strains, locus YOR144C, strain elg1, stronger effect = lower value 0.992 | S. cerevisiae deletion strains, locus YOR184W, strain ser1, stronger effect = lower value 0.909 | S. cerevisiae deletion strains, locus YOR231W, strain MKK1, stronger effect = lower value 0.949 | S. cerevisiae deletion strains, locus YOR265W, strain rbl2, stronger effect = lower value 0.97 | S. cerevisiae deletion strains, locus YOR270C, strain vph1, stronger effect = lower value 0.799 | S. cerevisiae deletion strains, locus YOR290C, strain snf2, stronger effect = lower value 0.97 | S. cerevisiae deletion strains, locus YOR316C, strain cot1, stronger effect = lower value 0.988 | S. cerevisiae deletion strains, locus YPL051W, strain arl3, stronger effect = lower value 1 | S. cerevisiae deletion strains, locus YPL055C, strain LGE1, stronger effect = lower value 0.971 | S. cerevisiae deletion strains, locus YPL078C, strain atp4, stronger effect = lower value 0.985 | S. cerevisiae deletion strains, locus YPL106C, strain sse1, stronger effect = lower value 1.02 | S. cerevisiae deletion strains, locus YPL240C, strain hsp82, stronger effect = lower value 0.994 | S. cerevisiae deletion strains, locus YPL241C, strain CIN2, stronger effect = lower value 0.99 and 0.991 | S. cerevisiae deletion strains, locus YPL256C, strain CLN2, stronger effect = lower value 0.953 | S. cerevisiae deletion strains, locus YPR119W, strain clb2, stronger effect = lower value 0.983 | S. cerevisiae deletion strains, locus YPR141C, strain kar3, stronger effect = lower value 0.985 | S. cerevisiae deletion strains, locus YPR163C, strain tif3, stronger effect = lower value 0.981 | S. cerevisiae deletion strains, locus YPR167C, strain met16, stronger effect = lower value 0.984 | S. cerevisiae deletion strains, strain wtn01, stronger effect = lower value 0.987 | S. cerevisiae strains, strain wild type, stronger effect = lower value 0.993
